# Test results taken from PubChem BioAssay (NCATS).
# “And” between values parts separate entries of the source, which are not always exact repeats. Identical values can stand only once. Inconclusive results are not listed. Entries that show only a call come without a potency. The source made the active and inactive calls. Unless noted, calls follow the shape of the full dose curve.
# How the values were obtained:
# [1] = qHTS for Inhibitors of the Functional Ribonucleoprotein Complex (vRNP) of Lassa (LASV) Arenavirus: LASV Primary Screen - GLuc reporter signal (AID 1347082; calls by dose curve; tested in HEK293 reporter line; also: nearly all actives have a fitted effect of over 60% in size)
# [2] = qHTS for Inhibitors of the Functional Ribonucleoprotein Complex (vRNP) of Lassa (LASV) Arenavirus: Viability assay - alamar blue signal for LASV Primary Screen (AID 1347083; calls by dose curve; tested in HEK293 reporter line; also: nearly all actives have a fitted effect of over 80% in size)
# [3] = qHTS for Inhibitors of the Functional Ribonucleoprotein Complex (vRNP) of Lymphocytic Choriomeningitis Arenaviruses (LCMV): Viability assay - alamar blue signal for LCMV Primary Screen (AID 1347085; calls by dose curve; tested in HEK293 reporter line; also: nearly all actives have a fitted effect of over 80% in size)
# [4] = biological target: Nucleoprotein (Lymphocytic choriomeningitis virus (strain Armstrong)) (UniProt P09992); assay: qHTS for Inhibitors of the Functional Ribonucleoprotein Complex (vRNP) of Lymphocytic Choriomeningitis Arenaviruses (LCMV): LCMV Primary Screen - GLuc reporter signal (AID 1347086); also: nearly all actives have a fitted effect of over 70% in size
# [5] = system: Zika virus NS2B-NS3 protease; assay: Primary screen GU AMC qHTS for Zika virus inhibitors (AID 1347154; active = well fitted curve in the direction sought with a large enough effect; an effect the other way counts as inactive or inconclusive; also: nearly all actives have a fitted effect of over 70% in size)
# Method in brief: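 Unlinked Zika NS2B hydrophilic domain–NS3 protease complex at 25 nM in 10 mM Tris-HCl pH 8.0, 0.01% Tween 20, with an AMC peptide substrate. Fluorescence change (340/450 nm) over 15 min at room temperature, normalized to controls, fitted to 4-parameter Hill.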
# [6] = qHTS for inhibitors of Rabies Virus screened against the NCATS CANVASS Library (AID 1347402)
# [7] = Primary qHTS for small molecule stabilizers of the endoplasmic reticulum resident proteome: Secreted ER Calcium Modulated Protein (SERCaMP) assay (AID 1508630; active = well fitted curve in the direction sought with a large enough effect; an effect the other way counts as inactive or inconclusive)
# Method in brief: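 GLuc-SERCaMP-expressing SH-SY5Y cells, pretreated 16 h with compound, are challenged with thapsigargin to empty ER calcium stores; after 4 h, coelenterazine is added directly to the medium and luminescence is imaged.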
# [8] = qHTS Assay for Lipid Storage Modulators (AID 1519); conditions: Drosophila S3 cells, BODIPY lipid droplet/cell ratio, laser cytometry, cells loaded with oleic acid
# Method in brief: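 Cells seeded at 5,000 per well were treated with compounds over a concentration series and loaded with oleic acid (400 uM, as added). Lipid droplet fluorescence (488 nm excitation, 500-530 nm channel) was read by laser-scanning cytometry and normalized to 20 uM Triacsin C.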
# [9] = Validation screen for inhibitors of Lassa infection (AID 463096)
# [10] = measured here: cell count channel max response
# [11] = measured here: lipid channel max response
# Chain of Nucleoprotein (Lymphocytic choriomeningitis virus (strain Armstrong)) (P09992 whole entry, looked up): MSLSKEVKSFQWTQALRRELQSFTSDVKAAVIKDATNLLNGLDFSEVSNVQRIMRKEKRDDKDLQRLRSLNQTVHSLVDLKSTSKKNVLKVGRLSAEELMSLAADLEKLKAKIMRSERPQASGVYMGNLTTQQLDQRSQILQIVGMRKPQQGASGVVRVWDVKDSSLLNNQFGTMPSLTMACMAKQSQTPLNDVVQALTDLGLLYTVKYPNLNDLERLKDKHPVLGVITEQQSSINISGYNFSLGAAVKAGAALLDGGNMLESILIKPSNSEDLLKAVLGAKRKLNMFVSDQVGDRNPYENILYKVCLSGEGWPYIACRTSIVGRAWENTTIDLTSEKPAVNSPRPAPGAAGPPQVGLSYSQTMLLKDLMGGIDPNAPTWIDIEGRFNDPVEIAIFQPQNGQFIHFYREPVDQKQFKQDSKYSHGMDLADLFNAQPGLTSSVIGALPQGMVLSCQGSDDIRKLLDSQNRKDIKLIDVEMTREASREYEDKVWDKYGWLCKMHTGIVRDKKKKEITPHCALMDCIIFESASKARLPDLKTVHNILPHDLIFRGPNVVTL
compound,measurement,setting,value
COc1ccc2c(c1)c(=O)cc(-c1ccccc1)n2C,Potency,[1],inactive
same,Potency,[2],inactive
same,Potency,[3],inactive
same,Potency,[4],inactive
COc1cc(/C=C/c2ccc(O)cc2)cc(OC)c1,Potency,[1],inactive
same,Potency,[2],inactive
same,Potency,[3],inactive
same,Potency,[4],inactive
CC(C)C1Oc2cc3oc(=O)ccc3cc2C1=O (stereo unspecified),Potency,[1],inactive
same,Potency,[2],inactive
same,Potency,[3],inactive
same,Potency,[4],inactive
CN1CCCCC1c1cccnc1 (stereo unspecified),Potency,[1],inactive
same,Potency,[2],inactive
same,Potency,[3],inactive
same,Potency,[4],inactive
same,Potency,[5],inactive
C[C@@H]1OC(=O)[C@H]2C[C@H]3CCCC[C@@H]3[C@@H](/C=C/[C@H]3CCC[C@H](C)N3C)[C@@H]12,Potency,[1],inactive
same,Potency,[2],inactive
same,Potency,[3],inactive
same,Potency,[4],inactive
same,Potency,[5],inactive
NCCc1ccccc1,Potency,[1],inactive
same,Potency,[2],inactive
same,Potency,[3],inactive
same,Potency,[4],inactive
same,Potency,[5],inactive
same,outcome,[6],inactive
same,Potency,[7],inactive
C[C@H]1CC[C@@H]2N(C1)C[C@H]1[C@@H]3C[C@H]4[C@@H](CC(=O)[C@H]5C[C@@H](O)CC[C@@]54C)[C@@H]3CC[C@H]1[C@]2(C)O,Potency,[1],inactive
same,Potency,[2],inactive
same,Potency,[3],inactive
same,Potency,[4],inactive
same,Potency,[5],inactive
same,Potency,[7],inactive
c1cncc([C@@H]2CCCCN2)c1,"activity change, negative = inhibition",[8]; at 25.7 µM (top of the series),-0.77% (inactive)
same,"activity change, negative = inhibition",[8]; at 57.5 µM (top of the series),-0.69% (inactive)
same,max response,[8]; [10],-8.06% and -15.1%
same,max response,[8]; [11],-8.76% and -13.6%
same,Potency,[1],inactive
same,Potency,[2],inactive
same,Potency,[3],inactive
same,Potency,[4],inactive
same,Potency,[5],inactive
CC(C)c1cccc(O)c1,Potency,[1],inactive
same,Potency,[2],inactive
same,Potency,[3],inactive
same,Potency,[4],inactive
CCCCC/C=C\C[C@@H]1O[C@H]1/C=C/C(O)C/C=C\CCCC(=O)O (stereo partly specified),"activity change, negative = inhibition",[1],-3.16% [at 0.757 µM] (inactive)
same,"activity change, negative = reduced viability",[2],11.9% [at 0.757 µM] (inactive)
same,"activity change, negative = lower viability",[3],4.17% [at 0.757 µM] (inactive)
same,"activity change, negative = inhibition",[4],7.04% [at 0.757 µM] (inactive)
CN(C)Cc1c[nH]c2ccccc12,"activity change, negative = inhibition",[8]; at 25.7 µM (top of the series),-1.33% (inactive)
same,max response,[8]; [10],-14%
same,max response,[8]; [11],-14%
same,Potency,[1],inactive
same,Potency,[2],inactive
same,Potency,[3],inactive
same,Potency,[4],inactive
same,Potency,[5],inactive
same,outcome,[6],inactive
COc1ccc(CCN)cc1,Potency,[1],inactive
same,Potency,[2],inactive
same,Potency,[3],inactive
same,Potency,[4],inactive
same,Potency,[5],inactive
CCN1C[C@]2(COC(=O)c3ccccc3N3C(=O)CC(C)C3=O)CC[C@H](OC)[C@@]34C5C[C@@H]6[C@@H](OC)C[C@@](O)(C5[C@H]6OC)[C@](O)([C@@H](OC)C23)[C@@H]14 (stereo partly specified),Potency,[1],inactive
same,Potency,[2],inactive
same,Potency,[3],inactive
same,Potency,[4],inactive
same,Potency,[5],inactive
same,Potency,[7],inactive
C[C@@H]1CCN(C(=O)CC#N)C[C@H]1N(C)c1ncnc2[nH]ccc12,Potency,[1],inactive
same,Potency,[2],inactive
same,Potency,[3],inactive
same,Potency,[4],inactive
CC1=C(O)C(=O)[C@@H]2O[C@@H]2C1=O,Potency,[1],inactive
same,Potency,[2],inactive
same,Potency,[3],inactive
same,Potency,[4],inactive
same,Potency,[5],inactive
same,Potency,[7],inactive
C[N+]1([O-])CCC[C@@H]1c1cccnc1 (stereo partly specified),Potency,[1],inactive
same,Potency,[2],inactive
same,Potency,[3],inactive
same,Potency,[4],inactive
same,Potency,[5],inactive
same,Potency,[7],inactive
CN(CCCC(=O)c1cccnc1)N=O,Potency,[1],inactive
same,Potency,[2],inactive
same,Potency,[3],inactive
same,Potency,[4],inactive
same,Potency,[5],inactive
same,Potency,[7],inactive
COc1cc2oc3ccccc3c(=O)c2cc1OC,Potency,[1],inactive
same,Potency,[2],inactive
same,Potency,[3],inactive
same,Potency,[4],inactive
same,outcome,[6],inactive
COc1cc2c3c(c1OC)C1(C=CC(=O)C=C1)CC3N(C(C)=O)CC2 (stereo unspecified),Potency,[1],inactive
same,Potency,[2],inactive
same,Potency,[3],inactive
same,Potency,[4],inactive
CC(C)CCOC(=O)CC(C)C,Potency,[1],inactive
same,Potency,[2],inactive
same,Potency,[3],inactive
same,Potency,[4],inactive
CC(=O)OCC1=C(C(=O)[O-])N2C(=O)[C@@H](NC(=O)CCC[C@@H](N)C(=O)[O-])[C@H]2SC1.[Zn+2],Potency,[9],inactive
same,Potency,[1],inactive
same,Potency,[2],inactive
same,Potency,[3],inactive
same,Potency,[4],inactive
NCCC[C@H](N)CC(=O)N[C@H]1CNC(=O)[C@H]([C@H]2C[C@H](O)N=C(N)N2)NC(=O)C(=CNC(N)=O)NC(=O)[C@H](CO)NC(=O)[C@H](CO)NC1=O,Potency,[1],inactive
same,Potency,[2],inactive
same,Potency,[3],inactive
same,Potency,[4],inactive
C=CC(C)(CCC=C(C)C)OC=O (stereo unspecified),Potency,[1],inactive
same,Potency,[2],inactive
same,Potency,[3],inactive
same,Potency,[4],inactive
COc1ccc(C(C)=O)c(O)c1,Potency,[1],inactive
same,Potency,[2],inactive
same,Potency,[3],inactive
same,Potency,[4],inactive
Cn1cccc1-c1cccnc1,Potency,[1],inactive
same,Potency,[2],inactive
same,Potency,[3],inactive
same,Potency,[4],inactive
same,Potency,[5],inactive
same,Potency,[7],inactive
O=c1c(O)c(-c2ccc(O)c(O)c2)oc2cc(O)ccc12,Potency,[1],inactive
same,Potency,[2],inactive
same,Potency,[3],inactive
same,Potency,[4],inactive
same,outcome,[6],inactive
CNCC/C=C/c1cccnc1,Potency,[1],inactive
same,Potency,[2],inactive
same,Potency,[3],inactive
same,Potency,[4],inactive
same,Potency,[5],inactive
same,Potency,[7],inactive
CC(C)=CCOc1ccc2ccc(=O)oc2c1,Potency,[1],inactive
same,Potency,[2],inactive
same,Potency,[3],inactive
same,Potency,[4],inactive
CNCC(N)C(=O)O (stereo unspecified),Potency,[1],inactive
same,Potency,[2],inactive
same,Potency,[3],inactive
same,Potency,[4],inactive
same,Potency,[5],inactive
CC(C)=CCC[C@](C)(O[C@@H]1O[C@H](CO[C@@H]2OC[C@H](O[C@@H]3OC[C@@H](O)[C@H](O)[C@H]3O)[C@H](O)[C@H]2O)[C@@H](O)[C@H](O)[C@H]1O)C1CC[C@]2(C)C1[C@H](O)CC1[C@@]3(C)CC[C@H](O)C(C)(C)C3[C@@H](O)C[C@]12C (stereo partly specified),Potency,[1],inactive
same,Potency,[2],inactive
same,Potency,[3],inactive
same,Potency,[4],inactive
c1cncc(C2CCCN2)c1 (stereo unspecified),Potency,[1],inactive
same,Potency,[2],inactive
same,Potency,[3],inactive
same,Potency,[4],inactive
same,Potency,[5],inactive
O=C(Nc1cccc(C(F)(F)F)c1)Nc1cc(S(=O)(=O)NC2CC2)ccc1-c1ccsc1,Potency,[1],inactive
same,Potency,[2],inactive
same,Potency,[3],inactive
same,Potency,[4],inactive
COc1ccc(CCC(N)=O)cc1OC,Potency,[1],inactive
same,Potency,[2],inactive
same,Potency,[3],inactive
same,Potency,[4],inactive
O=c1c2c(O)cc(O)cc2oc2c(O)ccc(O[C@H]3O[C@@H](CO)[C@H](O)[C@@H](O)[C@@H]3O)c12,Potency,[1],inactive
same,Potency,[2],inactive
same,Potency,[3],inactive
same,Potency,[4],inactive
